# Test results from article PMC7862700, “An all-to-all approach to the identification of sequence-specific readers for epigenetic DNA modifications on cytosine”.
# Assays:
# Test in all cases: DAPPL (digital affinity profiling via proximity ligation, sequencing); 10 mM Tris-HCl pH 7.5, 50 mM NaCl, 1 mM DTT, 4% glycerol, room temperature, 30 min; GST-TFs on glutathione beads, 16-mer random dsDNA library, 0.1% formaldehyde crosslink after washing; high values mean tight binding
# FLI1 = biological target: T1, FLI1 (Homo sapiens, UniProt Q01543 1-452); settings: protein: recombinant; tags: N-terminal GST; dsDNA, one strand shown
# T1 sequence: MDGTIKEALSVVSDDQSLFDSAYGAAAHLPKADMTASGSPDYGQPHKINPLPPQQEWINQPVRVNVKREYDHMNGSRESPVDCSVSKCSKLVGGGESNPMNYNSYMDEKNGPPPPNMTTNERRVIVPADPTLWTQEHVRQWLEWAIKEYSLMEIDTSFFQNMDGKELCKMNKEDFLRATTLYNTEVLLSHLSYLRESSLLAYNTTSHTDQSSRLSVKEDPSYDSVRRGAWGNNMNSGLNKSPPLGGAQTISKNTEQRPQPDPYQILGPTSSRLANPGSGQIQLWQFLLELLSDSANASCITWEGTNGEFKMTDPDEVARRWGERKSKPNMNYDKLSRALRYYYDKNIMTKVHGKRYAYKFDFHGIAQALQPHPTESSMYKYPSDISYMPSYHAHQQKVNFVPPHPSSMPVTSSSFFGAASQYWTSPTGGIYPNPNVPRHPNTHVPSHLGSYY
# Procedure, shortened: (§1)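 Human transcription factors were made in yeast as GST fusions, captured on glutathione beads and barcoded with DNA. With a tag-only sample included, the pool was incubated with 200 nmole of a random double-stranded 16-mer DNA library in Tris/NaCl/DTT/glycerol buffer at room temperature for 30 min, then crosslinked with 0.1% formaldehyde after washing, ligated by proximity, amplified and sequenced. For binding signal, each hexamer's read frequency for a factor is divided by its frequency for the tag-only sample.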
# ELK1 = biological target: T2, ELK1 (Homo sapiens, UniProt P19419 1-428); settings: protein: recombinant; tags: N-terminal GST; dsDNA, one strand shown
# T2 sequence: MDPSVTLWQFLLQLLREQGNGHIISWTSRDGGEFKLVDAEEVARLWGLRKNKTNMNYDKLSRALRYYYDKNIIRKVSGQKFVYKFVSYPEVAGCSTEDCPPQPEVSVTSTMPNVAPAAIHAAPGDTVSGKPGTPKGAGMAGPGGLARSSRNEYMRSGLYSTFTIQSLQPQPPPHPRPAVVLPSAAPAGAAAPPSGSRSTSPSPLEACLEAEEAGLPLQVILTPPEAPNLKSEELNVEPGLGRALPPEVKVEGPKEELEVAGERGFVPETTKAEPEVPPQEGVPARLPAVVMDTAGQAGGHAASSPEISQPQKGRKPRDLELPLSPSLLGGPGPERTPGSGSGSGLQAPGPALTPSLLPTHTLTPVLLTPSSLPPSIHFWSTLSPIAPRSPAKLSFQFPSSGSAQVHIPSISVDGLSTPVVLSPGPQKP
# Procedure, shortened: as §1
# GABPA = biological target: T3, GABPA (Homo sapiens, UniProt Q06546 1-454); settings: protein: recombinant; tags: N-terminal GST; dsDNA, one strand shown
# T3 sequence: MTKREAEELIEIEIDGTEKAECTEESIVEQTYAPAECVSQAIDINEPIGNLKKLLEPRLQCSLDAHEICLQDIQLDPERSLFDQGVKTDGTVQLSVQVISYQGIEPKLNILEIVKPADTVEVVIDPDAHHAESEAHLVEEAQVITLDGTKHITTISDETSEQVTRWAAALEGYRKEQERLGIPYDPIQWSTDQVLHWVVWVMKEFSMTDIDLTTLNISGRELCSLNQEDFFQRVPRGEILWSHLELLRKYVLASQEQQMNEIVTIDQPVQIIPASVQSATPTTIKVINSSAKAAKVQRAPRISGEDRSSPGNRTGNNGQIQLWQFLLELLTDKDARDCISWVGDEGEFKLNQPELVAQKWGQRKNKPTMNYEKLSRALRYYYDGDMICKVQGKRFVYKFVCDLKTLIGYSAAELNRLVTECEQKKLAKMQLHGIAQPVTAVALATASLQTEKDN
# Procedure, shortened: as §1
# ERG = biological target: T4, ERG (Homo sapiens, UniProt P11308 1-479); settings: protein: recombinant; tags: N-terminal GST; dsDNA, one strand shown
# T4 sequence: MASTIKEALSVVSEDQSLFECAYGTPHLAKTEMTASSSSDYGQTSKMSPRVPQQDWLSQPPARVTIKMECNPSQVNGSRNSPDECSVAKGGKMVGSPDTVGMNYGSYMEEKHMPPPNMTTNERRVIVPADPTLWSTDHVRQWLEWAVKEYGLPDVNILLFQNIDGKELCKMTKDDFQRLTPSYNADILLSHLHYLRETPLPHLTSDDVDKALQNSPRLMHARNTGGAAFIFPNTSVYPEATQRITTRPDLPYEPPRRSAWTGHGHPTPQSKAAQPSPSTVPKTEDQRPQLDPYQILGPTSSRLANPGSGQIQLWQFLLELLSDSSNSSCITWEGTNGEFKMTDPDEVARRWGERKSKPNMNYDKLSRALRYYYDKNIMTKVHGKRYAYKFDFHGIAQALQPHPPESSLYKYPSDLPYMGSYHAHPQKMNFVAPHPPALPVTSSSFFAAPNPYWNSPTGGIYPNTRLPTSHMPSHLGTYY
# Procedure, shortened: as §1
# ELF1 = ELF1 (Homo sapiens, UniProt P32519 1-619); settings: protein: recombinant; tags: N-terminal GST; dsDNA, one strand shown
# Sequence of ELF1 (P32519 whole entry): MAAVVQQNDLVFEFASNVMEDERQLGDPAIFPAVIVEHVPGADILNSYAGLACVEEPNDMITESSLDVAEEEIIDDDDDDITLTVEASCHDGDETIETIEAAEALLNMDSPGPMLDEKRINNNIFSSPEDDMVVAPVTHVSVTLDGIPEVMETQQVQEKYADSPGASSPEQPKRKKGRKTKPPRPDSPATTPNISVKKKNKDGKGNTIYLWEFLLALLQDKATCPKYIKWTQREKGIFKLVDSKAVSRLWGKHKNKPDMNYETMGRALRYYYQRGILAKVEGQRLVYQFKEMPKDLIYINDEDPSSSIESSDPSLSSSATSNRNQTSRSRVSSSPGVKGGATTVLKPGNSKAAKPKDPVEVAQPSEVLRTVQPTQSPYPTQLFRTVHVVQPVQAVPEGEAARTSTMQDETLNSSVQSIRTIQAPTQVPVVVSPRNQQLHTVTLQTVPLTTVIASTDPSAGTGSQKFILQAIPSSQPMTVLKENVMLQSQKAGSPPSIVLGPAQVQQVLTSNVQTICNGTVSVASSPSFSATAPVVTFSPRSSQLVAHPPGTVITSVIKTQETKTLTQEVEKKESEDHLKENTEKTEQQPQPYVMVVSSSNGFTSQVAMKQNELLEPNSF
# Procedure, shortened: as §1
# EHF = biological target: T5, EHF (Homo sapiens, UniProt Q9NZC4 1-300); settings: protein: recombinant; tags: N-terminal GST; dsDNA, one strand shown
# T5 sequence: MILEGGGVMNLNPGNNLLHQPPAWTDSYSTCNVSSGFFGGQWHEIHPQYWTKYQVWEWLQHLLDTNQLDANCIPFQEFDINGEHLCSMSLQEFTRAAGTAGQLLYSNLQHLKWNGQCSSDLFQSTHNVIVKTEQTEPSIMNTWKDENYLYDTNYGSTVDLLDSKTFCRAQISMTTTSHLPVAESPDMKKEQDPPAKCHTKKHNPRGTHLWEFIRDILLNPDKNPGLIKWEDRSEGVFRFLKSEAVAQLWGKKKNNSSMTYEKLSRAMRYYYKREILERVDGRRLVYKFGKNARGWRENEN
# Procedure, shortened: as §1
# SPI1 = SPI1 (Homo sapiens, UniProt P17947 1-270); settings: protein: recombinant; tags: N-terminal GST; dsDNA, one strand shown
# Procedure, shortened: as §1
# SPIB = SPIB (Homo sapiens, UniProt Q01892 1-262); settings: protein: recombinant; tags: N-terminal GST; dsDNA, one strand shown
# Sequence of SPIB (Q01892 whole entry): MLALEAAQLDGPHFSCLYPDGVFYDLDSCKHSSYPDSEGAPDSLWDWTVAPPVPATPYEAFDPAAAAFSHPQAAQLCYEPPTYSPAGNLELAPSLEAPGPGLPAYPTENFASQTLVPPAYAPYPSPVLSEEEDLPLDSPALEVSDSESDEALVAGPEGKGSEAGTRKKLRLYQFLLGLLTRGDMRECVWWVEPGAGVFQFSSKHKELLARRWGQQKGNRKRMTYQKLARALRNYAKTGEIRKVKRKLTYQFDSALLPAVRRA
# Procedure, shortened: as §1
# ELK3 = biological target: T6, ELK3 (Homo sapiens, UniProt P41970 1-407); settings: protein: recombinant; tags: N-terminal GST; dsDNA, one strand shown
# T6 sequence: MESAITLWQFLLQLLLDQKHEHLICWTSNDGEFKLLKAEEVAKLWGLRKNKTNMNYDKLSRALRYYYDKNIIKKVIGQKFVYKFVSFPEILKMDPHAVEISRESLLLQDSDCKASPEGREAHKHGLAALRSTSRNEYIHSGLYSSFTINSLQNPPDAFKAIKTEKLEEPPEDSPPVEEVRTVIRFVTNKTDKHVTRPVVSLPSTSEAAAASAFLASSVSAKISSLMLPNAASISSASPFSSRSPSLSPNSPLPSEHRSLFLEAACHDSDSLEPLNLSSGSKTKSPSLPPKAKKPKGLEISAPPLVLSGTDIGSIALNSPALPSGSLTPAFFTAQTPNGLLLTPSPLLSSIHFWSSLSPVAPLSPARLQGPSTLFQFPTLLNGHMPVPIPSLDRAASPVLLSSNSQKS
# Procedure, shortened: as §1
# FEV = biological target: T7, FEV (Homo sapiens, UniProt Q99581 1-238); settings: protein: recombinant; tags: N-terminal GST; dsDNA, one strand shown
# T7 sequence: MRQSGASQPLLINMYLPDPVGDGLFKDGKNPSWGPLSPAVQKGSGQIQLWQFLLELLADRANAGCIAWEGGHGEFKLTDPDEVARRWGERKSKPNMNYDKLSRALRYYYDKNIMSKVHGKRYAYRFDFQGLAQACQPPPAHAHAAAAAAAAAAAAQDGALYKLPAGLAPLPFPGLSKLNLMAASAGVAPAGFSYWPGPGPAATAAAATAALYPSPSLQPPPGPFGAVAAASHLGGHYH
# Procedure, shortened: as §1
# ETV5 = ETV5 (Homo sapiens, UniProt P41161 1-510); settings: protein: recombinant; tags: N-terminal GST; dsDNA, one strand shown
# Sequence of ETV5 (P41161 whole entry): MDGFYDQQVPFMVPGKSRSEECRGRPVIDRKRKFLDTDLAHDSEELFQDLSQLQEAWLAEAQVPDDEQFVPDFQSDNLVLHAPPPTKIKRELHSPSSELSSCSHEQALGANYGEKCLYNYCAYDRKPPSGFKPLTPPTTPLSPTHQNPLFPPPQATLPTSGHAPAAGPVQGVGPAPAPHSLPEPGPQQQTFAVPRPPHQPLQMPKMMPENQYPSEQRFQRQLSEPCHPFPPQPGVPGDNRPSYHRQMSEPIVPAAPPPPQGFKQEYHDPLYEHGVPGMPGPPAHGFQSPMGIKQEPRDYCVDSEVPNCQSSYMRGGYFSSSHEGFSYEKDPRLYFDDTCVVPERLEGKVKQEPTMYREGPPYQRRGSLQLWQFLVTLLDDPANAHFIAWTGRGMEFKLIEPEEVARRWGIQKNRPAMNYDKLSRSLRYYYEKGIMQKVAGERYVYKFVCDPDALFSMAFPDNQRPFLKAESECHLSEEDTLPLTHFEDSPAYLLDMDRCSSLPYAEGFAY
# Procedure, shortened: as §1
# HSF1 = HSF1 (Homo sapiens, UniProt Q00613 1-529); settings: protein: recombinant; tags: N-terminal GST; chain copies: 3; dsDNA, one strand shown
# Sequence of HSF1 (Q00613 whole entry): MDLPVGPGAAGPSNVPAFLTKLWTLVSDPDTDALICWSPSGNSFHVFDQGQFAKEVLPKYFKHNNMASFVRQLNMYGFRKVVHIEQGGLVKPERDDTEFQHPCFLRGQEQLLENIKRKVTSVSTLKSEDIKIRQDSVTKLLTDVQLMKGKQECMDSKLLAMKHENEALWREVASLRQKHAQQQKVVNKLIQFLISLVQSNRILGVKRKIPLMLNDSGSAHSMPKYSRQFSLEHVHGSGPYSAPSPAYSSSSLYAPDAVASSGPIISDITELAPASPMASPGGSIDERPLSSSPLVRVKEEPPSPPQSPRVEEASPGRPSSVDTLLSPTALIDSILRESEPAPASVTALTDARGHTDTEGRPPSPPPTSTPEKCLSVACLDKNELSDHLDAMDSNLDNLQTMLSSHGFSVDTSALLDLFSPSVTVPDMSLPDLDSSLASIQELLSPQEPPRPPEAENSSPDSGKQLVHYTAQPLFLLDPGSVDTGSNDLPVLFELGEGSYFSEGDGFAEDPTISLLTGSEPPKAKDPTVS
# Procedure, shortened: as §1
# SPIC = biological target: T8, SPIC (Homo sapiens, UniProt Q8N5J4 1-248); settings: protein: recombinant; tags: N-terminal GST; dsDNA, one strand shown
# T8 sequence: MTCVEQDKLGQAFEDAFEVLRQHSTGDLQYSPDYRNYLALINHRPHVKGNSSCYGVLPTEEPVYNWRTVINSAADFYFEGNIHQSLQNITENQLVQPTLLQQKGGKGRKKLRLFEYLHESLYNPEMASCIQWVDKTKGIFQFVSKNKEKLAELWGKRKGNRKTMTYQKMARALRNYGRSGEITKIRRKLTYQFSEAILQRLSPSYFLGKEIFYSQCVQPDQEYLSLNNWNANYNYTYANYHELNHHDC
# Procedure, shortened: as §1
# ELF4 = ELF4 (Homo sapiens, UniProt Q99607 1-663); settings: protein: recombinant; tags: N-terminal GST; dsDNA, one strand shown
# Sequence of ELF4 (Q99607 whole entry): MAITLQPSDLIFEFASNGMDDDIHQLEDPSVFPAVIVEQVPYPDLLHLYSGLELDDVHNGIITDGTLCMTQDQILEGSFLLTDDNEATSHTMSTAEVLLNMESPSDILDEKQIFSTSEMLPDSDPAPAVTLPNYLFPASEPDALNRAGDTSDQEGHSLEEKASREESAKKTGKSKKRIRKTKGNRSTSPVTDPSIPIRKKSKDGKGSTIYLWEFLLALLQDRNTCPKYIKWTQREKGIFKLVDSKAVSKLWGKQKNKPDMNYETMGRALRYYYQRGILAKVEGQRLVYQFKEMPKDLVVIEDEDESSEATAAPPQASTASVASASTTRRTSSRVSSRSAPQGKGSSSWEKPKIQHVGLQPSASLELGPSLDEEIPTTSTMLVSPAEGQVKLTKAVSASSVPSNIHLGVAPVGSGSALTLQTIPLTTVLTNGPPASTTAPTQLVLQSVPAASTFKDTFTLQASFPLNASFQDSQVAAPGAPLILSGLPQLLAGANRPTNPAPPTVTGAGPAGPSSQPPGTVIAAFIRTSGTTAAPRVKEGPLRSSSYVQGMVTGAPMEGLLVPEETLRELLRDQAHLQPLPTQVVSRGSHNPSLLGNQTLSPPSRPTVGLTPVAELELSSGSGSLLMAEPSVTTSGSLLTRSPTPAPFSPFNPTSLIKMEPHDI
# Procedure, shortened: as §1
# ELK4 = biological target: T9, ELK4 (Homo sapiens, UniProt P28324-2 1-405); settings: protein: recombinant; tags: N-terminal GST; dsDNA, one strand shown
# T9 sequence: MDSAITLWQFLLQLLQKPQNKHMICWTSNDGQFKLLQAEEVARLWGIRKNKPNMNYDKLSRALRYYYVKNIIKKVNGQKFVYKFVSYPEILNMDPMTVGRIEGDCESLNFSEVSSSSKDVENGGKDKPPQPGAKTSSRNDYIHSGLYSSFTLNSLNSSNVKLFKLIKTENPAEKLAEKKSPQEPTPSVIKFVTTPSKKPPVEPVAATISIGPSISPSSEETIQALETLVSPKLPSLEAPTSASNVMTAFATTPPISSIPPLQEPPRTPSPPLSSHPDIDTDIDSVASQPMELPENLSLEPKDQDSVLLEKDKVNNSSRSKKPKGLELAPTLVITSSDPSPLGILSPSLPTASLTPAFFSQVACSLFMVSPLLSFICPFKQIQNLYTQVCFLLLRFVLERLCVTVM
# Procedure, shortened: as §1
# ETV2 = biological target: T10, ETV2 (Homo sapiens, UniProt O00321 1-342); settings: protein: recombinant; tags: N-terminal GST; dsDNA, one strand shown
# T10 sequence: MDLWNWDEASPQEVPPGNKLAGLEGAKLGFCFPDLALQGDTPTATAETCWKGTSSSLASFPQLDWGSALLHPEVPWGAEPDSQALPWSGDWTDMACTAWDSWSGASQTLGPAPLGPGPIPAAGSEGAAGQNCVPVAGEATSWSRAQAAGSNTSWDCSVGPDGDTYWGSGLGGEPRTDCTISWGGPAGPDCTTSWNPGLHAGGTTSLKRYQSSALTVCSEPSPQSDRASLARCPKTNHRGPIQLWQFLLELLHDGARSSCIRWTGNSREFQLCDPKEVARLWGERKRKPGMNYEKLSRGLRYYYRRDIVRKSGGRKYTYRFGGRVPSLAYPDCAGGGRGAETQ
# Procedure, shortened: as §1
# ELF3 = biological target: T11, ELF3 (Homo sapiens, UniProt P78545 1-371); settings: protein: recombinant; tags: N-terminal GST; dsDNA, one strand shown
# T11 sequence: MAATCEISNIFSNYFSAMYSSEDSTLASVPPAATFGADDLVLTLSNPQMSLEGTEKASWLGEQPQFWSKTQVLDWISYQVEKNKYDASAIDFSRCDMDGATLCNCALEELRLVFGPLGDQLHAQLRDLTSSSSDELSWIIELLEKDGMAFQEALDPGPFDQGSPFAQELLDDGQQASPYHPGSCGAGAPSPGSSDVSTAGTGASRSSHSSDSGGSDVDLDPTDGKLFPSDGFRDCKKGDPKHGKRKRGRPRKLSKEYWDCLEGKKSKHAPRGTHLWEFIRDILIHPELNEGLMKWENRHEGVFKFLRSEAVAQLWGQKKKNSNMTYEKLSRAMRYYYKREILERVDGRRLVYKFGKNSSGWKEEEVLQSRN
# Procedure, shortened: as §1
# CRX = CRX (Homo sapiens, UniProt O43186 1-299); settings: protein: recombinant; tags: N-terminal GST; dsDNA, one strand shown
# Sequence of CRX (O43186 whole entry): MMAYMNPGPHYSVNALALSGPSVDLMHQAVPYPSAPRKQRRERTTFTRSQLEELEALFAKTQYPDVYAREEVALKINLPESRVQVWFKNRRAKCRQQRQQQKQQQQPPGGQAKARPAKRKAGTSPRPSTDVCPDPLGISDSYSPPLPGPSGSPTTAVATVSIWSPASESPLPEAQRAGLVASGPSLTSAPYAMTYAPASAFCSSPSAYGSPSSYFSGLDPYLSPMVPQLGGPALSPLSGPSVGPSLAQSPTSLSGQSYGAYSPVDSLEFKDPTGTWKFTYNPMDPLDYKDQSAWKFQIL
# Procedure, shortened: as §1
# ETV1 = ETV1 (Homo sapiens, UniProt P50549 1-477); settings: protein: recombinant; tags: N-terminal GST; dsDNA, one strand shown
# Sequence of ETV1 (P50549 whole entry): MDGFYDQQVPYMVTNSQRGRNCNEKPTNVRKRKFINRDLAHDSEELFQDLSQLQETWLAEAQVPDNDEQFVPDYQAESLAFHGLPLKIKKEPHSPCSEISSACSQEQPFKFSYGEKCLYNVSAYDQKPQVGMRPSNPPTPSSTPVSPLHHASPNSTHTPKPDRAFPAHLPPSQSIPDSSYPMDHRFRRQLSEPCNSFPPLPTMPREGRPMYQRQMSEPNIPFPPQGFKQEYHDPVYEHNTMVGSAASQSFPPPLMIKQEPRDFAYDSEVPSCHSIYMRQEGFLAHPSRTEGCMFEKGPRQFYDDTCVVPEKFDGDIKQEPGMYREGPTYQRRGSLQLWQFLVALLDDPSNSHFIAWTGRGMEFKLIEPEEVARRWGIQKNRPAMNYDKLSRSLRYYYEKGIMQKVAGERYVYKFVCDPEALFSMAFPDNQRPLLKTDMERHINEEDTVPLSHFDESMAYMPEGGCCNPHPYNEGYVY
# Procedure, shortened: as §1
sequence,measurement,setting,value
CTAAAG,binding signal,FLI1,"1.39 fold enrichment (6-mer frequency, TF over GST control)"
same,binding signal,ELK1,"1.35 fold enrichment (6-mer frequency, TF over GST control)"
same,binding signal,GABPA,"1.45 fold enrichment (6-mer frequency, TF over GST control)"
same,binding signal,ERG,"1.36 fold enrichment (6-mer frequency, TF over GST control)"
same,binding signal,ELF1,"1.39 fold enrichment (6-mer frequency, TF over GST control)"
same,binding signal,EHF,"1.35 fold enrichment (6-mer frequency, TF over GST control)"
same,binding signal,SPI1,"1.3 fold enrichment (6-mer frequency, TF over GST control)"
same,binding signal,SPIB,"1.31 fold enrichment (6-mer frequency, TF over GST control)"
same,binding signal,ELK3,"1.49 fold enrichment (6-mer frequency, TF over GST control)"
same,binding signal,FEV,"1.29 fold enrichment (6-mer frequency, TF over GST control)"
same,binding signal,ETV5,"1.29 fold enrichment (6-mer frequency, TF over GST control)"
same,binding signal,HSF1,"1.48 fold enrichment (6-mer frequency, TF over GST control)"
same,binding signal,SPIC,"1.36 fold enrichment (6-mer frequency, TF over GST control)"
same,binding signal,ELF4,"1.34 fold enrichment (6-mer frequency, TF over GST control)"
same,binding signal,ELK4,"1.44 fold enrichment (6-mer frequency, TF over GST control)"
same,binding signal,ETV2,"1.29 fold enrichment (6-mer frequency, TF over GST control)"
same,binding signal,ELF3,"1.44 fold enrichment (6-mer frequency, TF over GST control)"
same,binding signal,CRX,"1.85 fold enrichment (6-mer frequency, TF over GST control)"
same,binding signal,ETV1,"1.45 fold enrichment (6-mer frequency, TF over GST control)"
